This is an account of results in article PMC7862700, “An all-to-all approach to the identification of sequence-specific readers for epigenetic DNA modifications on cytosine”.

Holding throughout (assay): DAPPL (digital affinity profiling via proximity ligation, sequencing); 10 mM Tris-HCl pH 7.5, 50 mM NaCl, 1 mM DTT, 4% glycerol, room temperature, 30 min; GST-TFs on glutathione beads, 16-mer random dsDNA library, 0.1% formaldehyde crosslink after washing; high values mean tight binding
In one assay the target is T1, FLI1 (Homo sapiens, UniProt Q01543 1-452).
T1 sequence: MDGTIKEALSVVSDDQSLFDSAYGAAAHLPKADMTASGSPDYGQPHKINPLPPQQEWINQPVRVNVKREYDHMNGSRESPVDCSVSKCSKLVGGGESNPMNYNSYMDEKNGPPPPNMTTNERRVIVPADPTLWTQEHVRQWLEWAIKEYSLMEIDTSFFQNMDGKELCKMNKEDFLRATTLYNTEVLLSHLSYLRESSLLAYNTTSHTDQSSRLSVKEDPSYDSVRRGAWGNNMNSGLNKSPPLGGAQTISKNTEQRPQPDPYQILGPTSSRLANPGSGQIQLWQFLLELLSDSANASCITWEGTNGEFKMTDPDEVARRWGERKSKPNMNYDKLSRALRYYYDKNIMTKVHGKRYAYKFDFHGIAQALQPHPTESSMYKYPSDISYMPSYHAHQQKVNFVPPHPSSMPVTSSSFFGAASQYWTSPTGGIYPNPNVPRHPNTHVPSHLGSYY
The note with it: protein: recombinant; tags: N-terminal GST; dsDNA, one strand shown. The procedure, abridged: (§1)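 Pools were built from human transcription factors expressed in yeast as GST fusions, captured on glutathione beads and DNA-barcoded, along with a tag-only sample. Incubation with 200 nmole of a 16-mer random double-stranded DNA library lasted 30 min at room temperature in Tris/NaCl/DTT/glycerol buffer, and was followed by washing, 0.1% formaldehyde crosslinking, proximity ligation, PCR amplification and Illumina NextSeq500 sequencing. Binding signal is the quotient of each hexamer's read frequency for a factor and its frequency for the tag-only sample.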

For another assay, the target named is T2, ELK1 (Homo sapiens, UniProt P19419 1-428).
T2 sequence: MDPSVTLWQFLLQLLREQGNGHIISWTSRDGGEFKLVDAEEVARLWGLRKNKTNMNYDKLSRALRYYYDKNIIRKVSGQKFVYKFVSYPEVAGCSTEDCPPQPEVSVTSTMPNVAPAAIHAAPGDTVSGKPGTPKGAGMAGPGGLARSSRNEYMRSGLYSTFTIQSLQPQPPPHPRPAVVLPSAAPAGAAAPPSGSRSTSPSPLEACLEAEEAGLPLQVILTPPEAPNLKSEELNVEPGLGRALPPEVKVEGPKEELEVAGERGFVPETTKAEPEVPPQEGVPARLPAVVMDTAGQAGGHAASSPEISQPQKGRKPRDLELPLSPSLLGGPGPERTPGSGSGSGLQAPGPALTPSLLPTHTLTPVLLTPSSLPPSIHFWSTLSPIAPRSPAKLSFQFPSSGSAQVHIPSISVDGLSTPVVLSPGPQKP
The conditions noted are these: protein: recombinant; tags: N-terminal GST; dsDNA, one strand shown. The essentials:
as §1

In a further assay the target is T3, GABPA (Homo sapiens, UniProt Q06546 1-454).
T3 sequence: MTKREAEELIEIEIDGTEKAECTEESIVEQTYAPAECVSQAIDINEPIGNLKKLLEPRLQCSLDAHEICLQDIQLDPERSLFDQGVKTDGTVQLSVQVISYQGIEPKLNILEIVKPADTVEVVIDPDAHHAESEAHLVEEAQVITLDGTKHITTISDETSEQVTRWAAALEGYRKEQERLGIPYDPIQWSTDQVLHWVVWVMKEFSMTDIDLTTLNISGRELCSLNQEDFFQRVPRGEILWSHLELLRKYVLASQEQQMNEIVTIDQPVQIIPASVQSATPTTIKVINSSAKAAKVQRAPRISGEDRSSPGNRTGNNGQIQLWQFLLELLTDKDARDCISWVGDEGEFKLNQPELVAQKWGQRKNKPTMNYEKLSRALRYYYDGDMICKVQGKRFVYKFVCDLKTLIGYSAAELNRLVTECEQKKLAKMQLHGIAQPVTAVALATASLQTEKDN
The note with it: protein: recombinant; tags: N-terminal GST; dsDNA, one strand shown. The essentials:
as §1

Another assay addresses T4, ERG (Homo sapiens, UniProt P11308 1-479).
T4 sequence: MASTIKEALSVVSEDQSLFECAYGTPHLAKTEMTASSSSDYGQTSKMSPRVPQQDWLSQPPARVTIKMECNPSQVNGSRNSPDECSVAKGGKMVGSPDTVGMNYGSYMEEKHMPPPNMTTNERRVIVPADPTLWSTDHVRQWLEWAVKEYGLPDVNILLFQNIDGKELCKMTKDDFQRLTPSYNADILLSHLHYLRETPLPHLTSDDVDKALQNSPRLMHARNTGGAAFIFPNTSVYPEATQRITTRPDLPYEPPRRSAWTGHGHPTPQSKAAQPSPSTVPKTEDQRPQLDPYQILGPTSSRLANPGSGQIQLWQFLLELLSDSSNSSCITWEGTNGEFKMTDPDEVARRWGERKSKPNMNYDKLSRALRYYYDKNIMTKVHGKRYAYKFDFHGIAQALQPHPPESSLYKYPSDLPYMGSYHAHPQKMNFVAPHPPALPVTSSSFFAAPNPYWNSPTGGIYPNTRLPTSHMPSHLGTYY
The conditions noted are these: protein: recombinant; tags: N-terminal GST; dsDNA, one strand shown. The procedure, abridged: as §1

The next assay deals with ELF1 (Homo sapiens, UniProt P32519 1-619). The note with it: protein: recombinant; tags: N-terminal GST; dsDNA, one strand shown. The essentials: as §1
A further assay addresses T5, EHF (Homo sapiens, UniProt Q9NZC4 1-300).
T5 sequence: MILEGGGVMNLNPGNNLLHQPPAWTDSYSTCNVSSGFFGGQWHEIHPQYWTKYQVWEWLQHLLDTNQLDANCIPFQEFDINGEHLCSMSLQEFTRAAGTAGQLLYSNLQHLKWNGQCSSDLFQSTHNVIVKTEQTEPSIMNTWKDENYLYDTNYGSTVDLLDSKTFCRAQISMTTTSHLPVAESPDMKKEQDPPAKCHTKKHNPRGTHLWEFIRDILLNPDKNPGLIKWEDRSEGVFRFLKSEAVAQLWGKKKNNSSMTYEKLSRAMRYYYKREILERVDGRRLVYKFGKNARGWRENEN
The note with it: protein: recombinant; tags: N-terminal GST; dsDNA, one strand shown. The essentials:
as §1

In another assay the target is SPI1 (Homo sapiens, UniProt P17947 1-270). The conditions noted are these: protein: recombinant; tags: N-terminal GST; dsDNA, one strand shown. The essentials:
as §1

The target of the next assay is SPIB (Homo sapiens, UniProt Q01892 1-262). The note with it: protein: recombinant; tags: N-terminal GST; dsDNA, one strand shown. The procedure, abridged: as §1
The target of a further assay is T6, ELK3 (Homo sapiens, UniProt P41970 1-407).
T6 sequence: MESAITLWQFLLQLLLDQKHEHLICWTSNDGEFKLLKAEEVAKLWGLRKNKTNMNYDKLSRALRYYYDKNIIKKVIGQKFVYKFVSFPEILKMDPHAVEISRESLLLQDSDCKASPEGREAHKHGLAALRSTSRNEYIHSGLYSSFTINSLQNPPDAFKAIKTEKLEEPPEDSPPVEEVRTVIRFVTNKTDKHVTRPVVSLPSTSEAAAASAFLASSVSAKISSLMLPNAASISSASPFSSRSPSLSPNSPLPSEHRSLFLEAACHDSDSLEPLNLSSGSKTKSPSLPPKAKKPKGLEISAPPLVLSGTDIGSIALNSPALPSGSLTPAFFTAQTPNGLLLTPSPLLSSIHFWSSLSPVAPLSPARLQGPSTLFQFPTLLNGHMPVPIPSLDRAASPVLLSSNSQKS
The conditions noted are these: protein: recombinant; tags: N-terminal GST; dsDNA, one strand shown. The procedure, abridged: as §1

In a further assay the target is T7, FEV (Homo sapiens, UniProt Q99581 1-238).
T7 sequence: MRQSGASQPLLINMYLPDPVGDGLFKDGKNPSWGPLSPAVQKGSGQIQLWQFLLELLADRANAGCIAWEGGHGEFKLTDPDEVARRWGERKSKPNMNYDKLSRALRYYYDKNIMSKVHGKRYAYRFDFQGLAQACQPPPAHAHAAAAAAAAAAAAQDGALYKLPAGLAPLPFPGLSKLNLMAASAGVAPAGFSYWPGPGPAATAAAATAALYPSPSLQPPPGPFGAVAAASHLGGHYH
The conditions noted are these: protein: recombinant; tags: N-terminal GST; dsDNA, one strand shown. The procedure, abridged:
as §1

The target in the next assay is ETV5 (Homo sapiens, UniProt P41161 1-510). The note with it: protein: recombinant; tags: N-terminal GST; dsDNA, one strand shown. The essentials: as §1
For a further assay, the target named is HSF1 (Homo sapiens, UniProt Q00613 1-529). The conditions noted are these: protein: recombinant; tags: N-terminal GST; chain copies: 3; dsDNA, one strand shown. The procedure, abridged: as §1
The target in another assay is T8, SPIC (Homo sapiens, UniProt Q8N5J4 1-248).
T8 sequence: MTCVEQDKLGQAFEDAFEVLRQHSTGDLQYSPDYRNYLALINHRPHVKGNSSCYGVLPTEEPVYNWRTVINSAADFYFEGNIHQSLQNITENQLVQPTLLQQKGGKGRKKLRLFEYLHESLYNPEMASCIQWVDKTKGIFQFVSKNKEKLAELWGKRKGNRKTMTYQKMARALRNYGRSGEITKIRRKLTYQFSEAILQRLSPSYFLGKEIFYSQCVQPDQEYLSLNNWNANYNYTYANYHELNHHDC
The note with it: protein: recombinant; tags: N-terminal GST; dsDNA, one strand shown. The essentials:
as §1

For a further assay, the target named is ELF4 (Homo sapiens, UniProt Q99607 1-663). The note with it: protein: recombinant; tags: N-terminal GST; dsDNA, one strand shown. The essentials: as §1
The next assay has as its target T9, ELK4 (Homo sapiens, UniProt P28324-2 1-405).
T9 sequence: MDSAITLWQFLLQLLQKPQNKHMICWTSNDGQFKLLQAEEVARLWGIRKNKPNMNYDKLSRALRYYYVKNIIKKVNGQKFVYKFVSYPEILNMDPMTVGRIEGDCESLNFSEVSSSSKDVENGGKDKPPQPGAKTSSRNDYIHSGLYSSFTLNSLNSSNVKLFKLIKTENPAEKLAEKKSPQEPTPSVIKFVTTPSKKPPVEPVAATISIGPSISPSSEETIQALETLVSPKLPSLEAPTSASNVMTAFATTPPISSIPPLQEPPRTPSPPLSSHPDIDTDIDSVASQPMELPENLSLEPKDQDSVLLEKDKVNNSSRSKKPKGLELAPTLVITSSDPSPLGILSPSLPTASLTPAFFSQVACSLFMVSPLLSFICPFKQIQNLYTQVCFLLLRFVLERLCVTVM
The conditions noted are these: protein: recombinant; tags: N-terminal GST; dsDNA, one strand shown. The essentials: as §1

The target of the next assay is T10, ETV2 (Homo sapiens, UniProt O00321 1-342).
T10 sequence: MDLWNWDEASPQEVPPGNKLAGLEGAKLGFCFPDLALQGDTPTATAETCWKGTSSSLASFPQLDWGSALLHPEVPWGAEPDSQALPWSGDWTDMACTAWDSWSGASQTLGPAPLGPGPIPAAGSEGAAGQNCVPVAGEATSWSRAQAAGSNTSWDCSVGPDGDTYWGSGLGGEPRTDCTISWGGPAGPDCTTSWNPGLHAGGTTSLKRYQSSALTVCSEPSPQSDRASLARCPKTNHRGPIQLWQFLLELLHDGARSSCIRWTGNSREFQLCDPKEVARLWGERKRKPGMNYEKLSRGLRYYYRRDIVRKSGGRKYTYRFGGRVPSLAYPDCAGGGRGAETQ
The conditions noted are these: protein: recombinant; tags: N-terminal GST; dsDNA, one strand shown. The essentials:
as §1

A further assay addresses T11, ELF3 (Homo sapiens, UniProt P78545 1-371).
T11 sequence: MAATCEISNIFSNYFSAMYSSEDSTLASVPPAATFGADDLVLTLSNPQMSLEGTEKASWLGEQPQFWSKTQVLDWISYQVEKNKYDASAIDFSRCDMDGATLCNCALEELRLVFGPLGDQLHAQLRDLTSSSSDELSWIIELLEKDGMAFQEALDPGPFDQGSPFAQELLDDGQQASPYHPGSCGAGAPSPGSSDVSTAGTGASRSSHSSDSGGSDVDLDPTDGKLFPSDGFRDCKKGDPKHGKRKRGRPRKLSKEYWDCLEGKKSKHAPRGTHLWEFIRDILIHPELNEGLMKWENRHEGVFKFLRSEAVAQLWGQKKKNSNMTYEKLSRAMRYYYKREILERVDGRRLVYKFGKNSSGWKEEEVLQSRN
The conditions noted are these: protein: recombinant; tags: N-terminal GST; dsDNA, one strand shown. The essentials:
as §1

The next assay has as its target CRX (Homo sapiens, UniProt O43186 1-299). The note with it: protein: recombinant; tags: N-terminal GST; dsDNA, one strand shown. The essentials:
as §1

The target in a further assay is ETV1 (Homo sapiens, UniProt P50549 1-477). The conditions noted are these: protein: recombinant; tags: N-terminal GST; dsDNA, one strand shown. The essentials: as §1
ETV1, sequence (P50549 whole entry): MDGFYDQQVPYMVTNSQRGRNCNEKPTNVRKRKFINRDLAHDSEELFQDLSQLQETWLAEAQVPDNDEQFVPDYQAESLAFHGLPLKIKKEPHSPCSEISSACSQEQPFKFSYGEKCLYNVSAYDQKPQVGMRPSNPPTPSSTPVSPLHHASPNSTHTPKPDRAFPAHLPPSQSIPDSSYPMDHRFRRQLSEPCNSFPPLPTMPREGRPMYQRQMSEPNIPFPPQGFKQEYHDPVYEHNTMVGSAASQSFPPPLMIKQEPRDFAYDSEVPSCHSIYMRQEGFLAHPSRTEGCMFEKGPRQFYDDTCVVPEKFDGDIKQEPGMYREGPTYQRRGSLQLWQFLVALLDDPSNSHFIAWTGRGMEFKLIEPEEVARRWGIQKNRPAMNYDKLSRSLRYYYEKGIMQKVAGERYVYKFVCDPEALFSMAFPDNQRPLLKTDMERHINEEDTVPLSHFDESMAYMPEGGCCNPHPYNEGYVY

CRX, sequence (O43186 whole entry): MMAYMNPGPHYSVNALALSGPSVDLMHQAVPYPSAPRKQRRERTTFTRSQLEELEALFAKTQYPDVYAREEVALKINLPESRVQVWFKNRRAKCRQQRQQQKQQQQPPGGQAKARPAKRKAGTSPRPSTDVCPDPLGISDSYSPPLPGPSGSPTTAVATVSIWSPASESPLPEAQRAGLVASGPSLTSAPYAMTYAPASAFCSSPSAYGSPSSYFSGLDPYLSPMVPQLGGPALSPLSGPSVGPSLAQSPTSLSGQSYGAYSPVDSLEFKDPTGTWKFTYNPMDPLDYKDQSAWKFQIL
ELF4, sequence (Q99607 whole entry): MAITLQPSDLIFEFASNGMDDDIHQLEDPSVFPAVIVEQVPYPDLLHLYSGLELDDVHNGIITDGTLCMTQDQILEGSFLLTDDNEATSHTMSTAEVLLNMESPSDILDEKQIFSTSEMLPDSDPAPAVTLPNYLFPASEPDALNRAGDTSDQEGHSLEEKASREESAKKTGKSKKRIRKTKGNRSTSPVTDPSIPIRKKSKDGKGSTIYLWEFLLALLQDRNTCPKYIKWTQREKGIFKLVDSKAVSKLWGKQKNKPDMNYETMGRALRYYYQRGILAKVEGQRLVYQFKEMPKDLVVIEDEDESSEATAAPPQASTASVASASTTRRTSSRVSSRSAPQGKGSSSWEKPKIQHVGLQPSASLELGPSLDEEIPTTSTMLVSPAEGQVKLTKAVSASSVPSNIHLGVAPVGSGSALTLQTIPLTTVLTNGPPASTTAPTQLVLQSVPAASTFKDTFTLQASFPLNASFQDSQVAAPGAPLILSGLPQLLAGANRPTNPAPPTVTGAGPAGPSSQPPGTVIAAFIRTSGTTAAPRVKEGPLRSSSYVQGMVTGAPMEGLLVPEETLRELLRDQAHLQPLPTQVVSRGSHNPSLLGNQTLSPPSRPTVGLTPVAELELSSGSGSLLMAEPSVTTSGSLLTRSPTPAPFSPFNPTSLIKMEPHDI
SPIB, sequence (Q01892 whole entry): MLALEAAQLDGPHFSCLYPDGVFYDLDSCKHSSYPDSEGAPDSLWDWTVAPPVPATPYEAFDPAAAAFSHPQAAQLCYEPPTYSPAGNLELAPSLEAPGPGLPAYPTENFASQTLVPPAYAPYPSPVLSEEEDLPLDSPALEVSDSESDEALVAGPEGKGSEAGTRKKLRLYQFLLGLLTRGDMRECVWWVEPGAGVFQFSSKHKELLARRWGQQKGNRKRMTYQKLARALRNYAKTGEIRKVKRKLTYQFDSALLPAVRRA
ETV5, sequence (P41161 whole entry): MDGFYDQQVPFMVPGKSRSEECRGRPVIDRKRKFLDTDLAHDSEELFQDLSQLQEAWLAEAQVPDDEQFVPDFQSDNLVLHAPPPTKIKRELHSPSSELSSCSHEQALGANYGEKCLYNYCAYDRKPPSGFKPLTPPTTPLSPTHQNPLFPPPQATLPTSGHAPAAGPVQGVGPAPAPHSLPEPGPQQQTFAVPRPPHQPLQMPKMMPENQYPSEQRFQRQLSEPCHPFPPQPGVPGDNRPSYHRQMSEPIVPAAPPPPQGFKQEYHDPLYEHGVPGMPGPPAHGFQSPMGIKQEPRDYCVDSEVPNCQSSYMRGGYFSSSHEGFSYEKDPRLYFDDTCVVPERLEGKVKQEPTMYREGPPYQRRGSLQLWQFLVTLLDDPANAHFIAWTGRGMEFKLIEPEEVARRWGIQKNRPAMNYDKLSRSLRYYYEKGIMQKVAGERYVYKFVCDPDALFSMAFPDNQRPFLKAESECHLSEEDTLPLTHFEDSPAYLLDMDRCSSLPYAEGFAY
HSF1, sequence (Q00613 whole entry): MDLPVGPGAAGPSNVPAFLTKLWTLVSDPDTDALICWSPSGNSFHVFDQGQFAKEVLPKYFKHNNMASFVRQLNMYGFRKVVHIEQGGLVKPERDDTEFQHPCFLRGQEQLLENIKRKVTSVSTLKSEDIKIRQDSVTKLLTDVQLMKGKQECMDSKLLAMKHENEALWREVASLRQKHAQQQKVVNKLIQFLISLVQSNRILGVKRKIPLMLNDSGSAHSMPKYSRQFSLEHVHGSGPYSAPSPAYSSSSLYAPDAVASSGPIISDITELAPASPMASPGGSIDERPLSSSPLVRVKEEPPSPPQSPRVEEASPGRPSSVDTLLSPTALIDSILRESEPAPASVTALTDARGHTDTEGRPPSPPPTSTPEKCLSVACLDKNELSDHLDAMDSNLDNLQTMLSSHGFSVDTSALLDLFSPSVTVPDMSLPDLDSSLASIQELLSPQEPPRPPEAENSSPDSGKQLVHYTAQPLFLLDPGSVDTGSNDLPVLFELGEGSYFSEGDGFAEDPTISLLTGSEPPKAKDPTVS
ELF1, sequence (P32519 whole entry): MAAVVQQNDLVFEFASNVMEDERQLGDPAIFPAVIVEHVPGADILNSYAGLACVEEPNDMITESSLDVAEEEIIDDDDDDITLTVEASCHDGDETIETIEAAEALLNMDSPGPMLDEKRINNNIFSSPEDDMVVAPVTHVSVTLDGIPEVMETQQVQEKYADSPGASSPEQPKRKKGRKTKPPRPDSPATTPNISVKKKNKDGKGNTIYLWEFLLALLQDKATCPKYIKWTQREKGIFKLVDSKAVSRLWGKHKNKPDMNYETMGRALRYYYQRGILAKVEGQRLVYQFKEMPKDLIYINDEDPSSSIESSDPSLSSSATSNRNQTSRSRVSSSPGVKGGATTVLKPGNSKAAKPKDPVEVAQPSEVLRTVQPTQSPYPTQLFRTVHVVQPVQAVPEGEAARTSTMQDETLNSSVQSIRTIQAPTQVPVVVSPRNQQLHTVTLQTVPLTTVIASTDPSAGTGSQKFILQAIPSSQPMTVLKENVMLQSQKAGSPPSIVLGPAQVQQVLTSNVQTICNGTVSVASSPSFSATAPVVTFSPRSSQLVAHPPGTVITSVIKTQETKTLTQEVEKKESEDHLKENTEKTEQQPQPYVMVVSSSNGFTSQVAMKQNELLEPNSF

As for GACCTA, the binding signal in the assay with FLI1 is 1.18 fold enrichment (6-mer frequency, TF over GST control); in the assay with ELK1, 1.07 fold enrichment (6-mer frequency, TF over GST control); in the assay with GABPA, 1.17 fold enrichment (6-mer frequency, TF over GST control); with ERG, 1.11 fold enrichment (6-mer frequency, TF over GST control); in the assay with ELF1, 1.21 fold enrichment (6-mer frequency, TF over GST control); with EHF, 1.15 fold enrichment (6-mer frequency, TF over GST control). For the same sequence, the binding signal with SPI1 was 1.02 fold enrichment (6-mer frequency, TF over GST control); in the assay with SPIB it was 1.08 fold enrichment (6-mer frequency, TF over GST control); with ELK3, 1.21 fold enrichment (6-mer frequency, TF over GST control); with FEV it was 1.17 fold enrichment (6-mer frequency, TF over GST control); with ETV5, 1.2 fold enrichment (6-mer frequency, TF over GST control); with HSF1, 1.06 fold enrichment (6-mer frequency, TF over GST control). Moreover, the binding signal is 1.18 fold enrichment (6-mer frequency, TF over GST control) in the assay with SPIC; 1.24 fold enrichment (6-mer frequency, TF over GST control) in the assay with ELF4; 1.14 fold enrichment (6-mer frequency, TF over GST control) with ELK4; 1.26 fold enrichment (6-mer frequency, TF over GST control) with ETV2; 1.06 fold enrichment (6-mer frequency, TF over GST control) with ELF3; 1.07 fold enrichment (6-mer frequency, TF over GST control) with CRX. The binding signal in the assay with ETV1 was 1.16 fold enrichment (6-mer frequency, TF over GST control).
